{"source": "PubChem BioAssay (NCI)", "assay_in_all_cases": "NCI-60 one-dose screen, 48 h (100 = growth as untreated, 0 = no growth, -100 = all killed)", "key": {"[1]": {"system": "HL-60(TB) leukemia", "conditions": "10 µM unless noted"}, "[2]": {"system": "UACC-62 melanoma", "conditions": "10 µM unless noted"}, "[3]": {"system": "TK-10 renal", "conditions": "10 µM unless noted"}, "[4]": {"system": "MCF7 breast", "conditions": "10 µM unless noted"}, "[5]": {"system": "NCI-H460 lung", "conditions": "10 µM unless noted"}, "[6]": {"system": "786-0 renal", "conditions": "10 µM unless noted"}, "[7]": {"system": "DU-145 prostate", "conditions": "10 µM unless noted"}, "[8]": {"system": "MDA-MB-231 breast", "conditions": "10 µM unless noted"}, "[9]": {"system": "SF-268 CNS", "conditions": "10 µM unless noted"}, "[10]": {"system": "SF-539 CNS", "conditions": "10 µM unless noted"}, "[11]": {"system": "HCT-15 colon", "conditions": "10 µM"}, "[12]": {"system": "HT29 colon", "conditions": "10 µM unless noted"}, "[13]": {"system": "SNB-19 CNS", "conditions": "10 µM unless noted"}, "[14]": {"system": "SK-MEL-28 melanoma", "conditions": "10 µM unless noted"}, "[15]": {"system": "SN12C renal", "conditions": "10 µM unless noted"}, "[16]": {"system": "T-47D breast", "conditions": "10 µM unless noted"}, "[17]": {"system": "MDA-MB-435 melanoma", "conditions": "10 µM unless noted"}, "[18]": {"system": "SW-620 colon", "conditions": "10 µM unless noted"}, "[19]": {"system": "KM12 colon", "conditions": "10 µM unless noted"}, "[20]": {"system": "UO-31 renal", "conditions": "10 µM unless noted"}}, "note": "Values joined by “and” are separate entries in the source; they are usually repeats but may differ in a detail not shown here. Equal entries are not always repeated. About 83,000 compounds went through this panel and 20% of them were active in at least one assay; those are over-represented in the sample as a whole.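 Single-concentration screen, 48 h exposure, 96-well plates. Endpoint: percent growth. Below 10 = active.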 Active and inactive are the calls of the source."}
{"compound": "COc1cc2ncnc(-n3ncc4cc(NC(=O)Nc5ccccc5)ccc43)c2cc1OC", "values": [{"measurement": "growth", "setting": "[1]", "result": "-15.9% (active)"}]}
{"compound": "CN(N)/N=N/c1nc[nH]c1C(N)=O", "values": [{"measurement": "growth", "setting": "[2]", "result": "-13.9% [100 µM] (active) and 0.502% [100 µM] (active)"}, {"measurement": "growth", "setting": "[3]", "result": "5.8% [100 µM] (active) and 2.21% [100 µM] (active)"}, {"measurement": "growth", "setting": "[4]", "result": "19% [100 µM] (inactive) and 4.05% [100 µM] (active)"}]}
{"compound": "NC(=O)CN1C(=O)C(Cc2ccc(O)cc2)N=C(c2cccc(O)c2)c2ccccc21", "note": "(configuration not stated)", "values": [{"measurement": "growth", "setting": "[2]", "result": "80.7% [30 µM] (inactive)"}, {"measurement": "growth", "setting": "[3]", "result": "106% [30 µM] (inactive)"}, {"measurement": "growth", "setting": "[4]", "result": "75.5% [30 µM] (inactive)"}]}
{"compound": "O=C(Nc1ccc(NS(=O)(=O)c2ccc(F)cc2)cc1)C12CC3CC(CC(C3)C1)C2", "values": [{"measurement": "growth", "setting": "[1]", "result": "96.1% (inactive)"}]}
{"compound": "COc1cc(-c2nc3nc4sc(C)c(C)c4c(=O)n3[nH]2)cc(OC)c1OC", "values": [{"measurement": "growth", "setting": "[1]", "result": "80.7% (inactive)"}]}
{"compound": "CN1C(=O)C(CCC(=O)O)N=C(c2cccc(O)c2)c2ccccc21", "note": "(configuration not stated)", "values": [{"measurement": "growth", "setting": "[2]", "result": "82% [30 µM] (inactive)"}, {"measurement": "growth", "setting": "[3]", "result": "113% [30 µM] (inactive)"}, {"measurement": "growth", "setting": "[4]", "result": "89% [30 µM] (inactive)"}]}
{"compound": "N#CCN1C(=O)C(Cc2ccccc2)N=C(c2cccc(O)c2)c2ccc(Cl)cc21", "note": "(configuration not stated)", "values": [{"measurement": "growth", "setting": "[2]", "result": "103% [30 µM] (inactive)"}, {"measurement": "growth", "setting": "[3]", "result": "102% [30 µM] (inactive)"}, {"measurement": "growth", "setting": "[4]", "result": "100% [30 µM] (inactive)"}]}
{"compound": "CNCCNc1nc2ccccc2c2c(=O)c3cc(F)ccc3sc12", "values": [{"measurement": "growth", "setting": "[1]", "result": "-33.1% (active)"}]}
{"compound": "O=C(O)CN1C(=O)C(Cc2ccccc2)N=C(c2cccc(O)c2)c2ccccc21", "note": "(configuration not stated)", "values": [{"measurement": "growth", "setting": "[2]", "result": "90.1% [30 µM] (inactive)"}, {"measurement": "growth", "setting": "[3]", "result": "96% [30 µM] (inactive)"}, {"measurement": "growth", "setting": "[4]", "result": "79% [30 µM] (inactive)"}]}
{"compound": "CCOC(=O)C1(c2ccccc2)CCN(CC(=O)c2ccc(NC(C)=O)cc2)CC1", "values": [{"measurement": "growth", "setting": "[5]", "result": "112% (inactive)"}, {"measurement": "growth", "setting": "[6]", "result": "110% (inactive)"}, {"measurement": "growth", "setting": "[7]", "result": "123% (inactive)"}, {"measurement": "growth", "setting": "[8]", "result": "102% (inactive)"}, {"measurement": "growth", "setting": "[9]", "result": "116% (inactive)"}, {"measurement": "growth", "setting": "[10]", "result": "113% (inactive)"}, {"measurement": "growth", "setting": "[11]", "result": "108% (inactive)"}, {"measurement": "growth", "setting": "[12]", "result": "103% (inactive)"}, {"measurement": "growth", "setting": "[13]", "result": "102% (inactive)"}, {"measurement": "growth", "setting": "[2]", "result": "94% (inactive)"}, {"measurement": "growth", "setting": "[14]", "result": "124% (inactive)"}, {"measurement": "growth", "setting": "[15]", "result": "93.2% (inactive)"}, {"measurement": "growth", "setting": "[3]", "result": "96.4% (inactive)"}, {"measurement": "growth", "setting": "[1]", "result": "111% (inactive)"}, {"measurement": "growth", "setting": "[16]", "result": "88.2% (inactive)"}, {"measurement": "growth", "setting": "[17]", "result": "106% (inactive)"}, {"measurement": "growth", "setting": "[18]", "result": "104% (inactive)"}, {"measurement": "growth", "setting": "[4]", "result": "107% (inactive)"}, {"measurement": "growth", "setting": "[19]", "result": "112% (inactive)"}]}
{"compound": "O=C1OC(c2ccccc2)C(O)=C1c1ccccc1", "note": "(configuration not stated)", "values": [{"measurement": "growth", "setting": "[1]", "result": "101% (inactive)"}]}
{"compound": "Oc1ccc(/C=C/c2ccccc2)cc1", "values": [{"measurement": "growth", "setting": "[1]", "result": "34.1% (inactive)"}]}
{"compound": "Oc1ccc(Br)cc1CN1CCN(Cc2ccc(Cl)cc2)CC1", "values": [{"measurement": "growth", "setting": "[5]", "result": "93.1% (inactive)"}, {"measurement": "growth", "setting": "[6]", "result": "107% (inactive)"}, {"measurement": "growth", "setting": "[7]", "result": "88.5% (inactive)"}, {"measurement": "growth", "setting": "[8]", "result": "49.2% (inactive)"}, {"measurement": "growth", "setting": "[9]", "result": "64.2% (inactive)"}, {"measurement": "growth", "setting": "[10]", "result": "92.9% (inactive)"}, {"measurement": "growth", "setting": "[11]", "result": "59.7% (inactive)"}, {"measurement": "growth", "setting": "[12]", "result": "70.2% (inactive)"}, {"measurement": "growth", "setting": "[13]", "result": "87.8% (inactive)"}, {"measurement": "growth", "setting": "[2]", "result": "50.7% (inactive)"}, {"measurement": "growth", "setting": "[14]", "result": "88.2% (inactive)"}, {"measurement": "growth", "setting": "[15]", "result": "89.6% (inactive)"}, {"measurement": "growth", "setting": "[20]", "result": "47.4% (inactive)"}, {"measurement": "growth", "setting": "[3]", "result": "106% (inactive)"}, {"measurement": "growth", "setting": "[1]", "result": "47.5% (inactive)"}, {"measurement": "growth", "setting": "[16]", "result": "65.1% (inactive)"}, {"measurement": "growth", "setting": "[17]", "result": "12.8% (inactive)"}, {"measurement": "growth", "setting": "[18]", "result": "73.1% (inactive)"}, {"measurement": "growth", "setting": "[4]", "result": "34.5% (inactive)"}, {"measurement": "growth", "setting": "[19]", "result": "64.9% (inactive)"}]}
{"compound": "CCC(c1cccc(Br)c1)C(C(=O)O)c1ccc(OC)cc1", "note": "(configuration not stated)", "values": [{"measurement": "growth", "setting": "[1]", "result": "96.2% (inactive)"}]}
{"compound": "CN(C)c1ccc(N)c2ccccc12", "values": [{"measurement": "growth", "setting": "[1]", "result": "43.5% (inactive)"}]}
{"compound": "CC1=C(CCCOC(=O)NCCCl)C2=C(C)C3(CC3)[C@@](C)(O)C(=O)C2=C1", "values": [{"measurement": "growth", "setting": "[1]", "result": "44.7% (inactive)"}]}
{"compound": "CCN(CC)c1ccc(CNc2ccnc3ccccc23)cc1", "values": [{"measurement": "growth", "setting": "[1]", "result": "33.6% (inactive)"}]}
{"compound": "c1ccc2c(c1)Oc1ccccc1C2C1c2ccccc2Oc2ccccc21", "values": [{"measurement": "growth", "setting": "[1]", "result": "99.4% (inactive)"}]}
{"compound": "CCN(CC)CCCNCCCNc1cc(OC)cc2cccnc12", "values": [{"measurement": "growth", "setting": "[1]", "result": "-3.42% (active)"}]}
{"compound": "O=C1C=CC(=O)C2=C1CCCC2", "values": [{"measurement": "growth", "setting": "[1]", "result": "28.7% (inactive)"}]}
{"compound": "Cn1c2c(cc(S(=O)(=O)c3ccccc3)c1=O)CCc1c-2cnn1-c1cccc(Cl)c1", "values": [{"measurement": "growth", "setting": "[1]", "result": "107% (inactive)"}]}
{"compound": "O=S(=O)(Nc1cc(F)cc(Cl)c1)c1ccc(-c2cnc(C3CC3)o2)cc1", "values": [{"measurement": "growth", "setting": "[1]", "result": "7.71% (active)"}]}
{"compound": "C/C=C/C1OC23CCCCC2C(C#N)(C(=N)O3)C1(C#N)C#N", "note": "(configuration not stated)", "values": [{"measurement": "growth", "setting": "[1]", "result": "106% (inactive)"}]}
{"compound": "FC(F)(F)c1cc(NC2=NCCN=C(Nc3cc(C(F)(F)F)cc(C(F)(F)F)c3)SS2)cc(C(F)(F)F)c1", "values": [{"measurement": "growth", "setting": "[1]", "result": "52.9% (inactive)"}]}
{"compound": "NNC(=O)CNC(=O)Nc1n[nH]c(=S)s1", "values": [{"measurement": "growth", "setting": "[1]", "result": "107% (inactive)"}]}
{"compound": "C#C[C@@]1(O)[C@@H](CO)O[C@@H](n2cc(Cl)c3c(N)ccnc32)[C@@H]1O", "values": [{"measurement": "growth", "setting": "[1]", "result": "-2.37% (active)"}]}
{"compound": "Cn1cc(-c2nc3c(F)cc4[nH]ncc4c3c3c2CCCC3)c(C(F)F)n1", "values": [{"measurement": "growth", "setting": "[1]", "result": "10.8% (inactive)"}]}
{"compound": "COc1cc(/C=N\\Nc2ccccc2)ccc1OC(=O)c1ccccc1", "values": [{"measurement": "growth", "setting": "[1]", "result": "-10.8% (active)"}]}
{"compound": "CN(Cc1ccccc1)c1nc(Cl)c(C2CC(c3ccc(F)cc3)=NN2C=O)s1", "note": "(configuration not stated)", "values": [{"measurement": "growth", "setting": "[1]", "result": "102% (inactive)"}]}
{"compound": "Cc1ccc(Nc2nnc(-c3ccc(Cl)cc3)o2)c(C)c1", "values": [{"measurement": "growth", "setting": "[1]", "result": "84.2% (inactive)"}]}
{"compound": "O=C(/C=C/c1cc2ccccc2[nH]c1=O)c1ccc2c(c1)OCO2", "values": [{"measurement": "growth", "setting": "[1]", "result": "79% (inactive)"}]}
{"compound": "CCCOc1ccc(/C=N/Nc2cc(C)nc3ccc(Cl)cc23)cc1", "values": [{"measurement": "growth", "setting": "[1]", "result": "-48% (active)"}]}
{"compound": "CCOC(=O)c1cnn(CC(C)O)c1NC(=O)NCc1cccc(F)c1", "note": "(configuration not stated)", "values": [{"measurement": "growth", "setting": "[1]", "result": "90.5% (inactive)"}]}
{"compound": "O=C(/C=C/c1ccc(Cl)cc1)c1ccc(Cl)cc1", "values": [{"measurement": "growth", "setting": "[1]", "result": "69.2% (inactive)"}]}
{"compound": "O=C(/C=C(O)/C=C/c1ccc(SC(F)(F)F)cc1)/C=C/c1ccc(SC(F)(F)F)cc1", "values": [{"measurement": "growth", "setting": "[1]", "result": "81.9% (inactive)"}]}
